The whole screen tested about 62,000 compounds, of which about 120 (0.19%) were called active. Cut-off read from the data, not from the text of the source: active = inhibition above about 20% (passing the limit was not always enough); inactive = the rest. The sample as a whole holds a higher share of actives than the screen did.
These compounds were tested against Coagulation factor XI (Homo sapiens) (UniProt P03951) (assay: FXIa protease inhibitors in compound pools, primary screen, biochemical, 10-compound mixtures (AID 680;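 note: each value is inhibition by a whole ten-compound pool holding the compound; 0% = enzyme with no mixture and 100% = wells lacking enzyme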)). Settings: purified FXIa, fluorogenic substrate, pooled mixtures; at 5 µM; active compounds read high.
Sequence of Coagulation factor XI (Homo sapiens) (P03951 19-387 limits assumed): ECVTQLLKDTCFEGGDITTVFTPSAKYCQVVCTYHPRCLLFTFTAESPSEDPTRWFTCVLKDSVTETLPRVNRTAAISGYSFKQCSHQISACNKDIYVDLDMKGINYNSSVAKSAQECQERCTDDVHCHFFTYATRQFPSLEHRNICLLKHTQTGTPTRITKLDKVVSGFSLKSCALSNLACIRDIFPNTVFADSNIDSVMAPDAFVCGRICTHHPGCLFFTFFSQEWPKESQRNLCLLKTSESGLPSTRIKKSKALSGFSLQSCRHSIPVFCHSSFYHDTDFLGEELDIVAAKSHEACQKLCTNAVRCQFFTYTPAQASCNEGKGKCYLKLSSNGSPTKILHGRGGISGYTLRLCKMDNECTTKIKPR
Sequence of Coagulation factor XI (Homo sapiens) (P03951 388-625 limits assumed): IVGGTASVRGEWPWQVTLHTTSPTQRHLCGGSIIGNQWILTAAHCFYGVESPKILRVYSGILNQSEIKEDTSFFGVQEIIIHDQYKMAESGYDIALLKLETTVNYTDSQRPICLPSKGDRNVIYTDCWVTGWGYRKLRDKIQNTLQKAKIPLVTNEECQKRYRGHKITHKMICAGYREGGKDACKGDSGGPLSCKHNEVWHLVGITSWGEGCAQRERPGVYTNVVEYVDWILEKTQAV

inhibition, inactive:
Cc1cc(C)c2c(n1)nn1c(-n3ccnc3)cc(C)nc21 4.82%, CC(C)(C)NC(=O)C(c1ccncc1)N(C(=O)CNC(=O)c1ccco1)c1ccc2c(c1)OCO2 (configuration not stated) 8.32%, O=C(Cn1cnc2c(cnn2-c2ccc(F)cc2)c1=O)NCCc1ccccc1 -10.3%, O=c1c2ccccc2nnn1CSc1nc2sc3c(c2c(=O)n1CC1CCCO1)CCC3 (configuration not stated) 0.04%, C=CCN(c1ccc(C(N)=O)cc1)S(C)(=O)=O 9.34%, CCSC(C)CC1C/C(=N/O)c2c(C)noc2C1 (configuration not stated) 0.87%, O=S(=O)(NCCNS(=O)(=O)c1ccccc1)c1ccccc1 -3.77%, Cc1cc(NS(=O)(=O)c2ccccc2)no1 7.83%, CC(C)(C)c1ccc(C(=O)NCCC(=O)NCc2ccco2)cc1 3.48%, Cn1c(SCC(=O)OC2CCCCC2)nnc1-c1ccc(S(=O)(=O)N2CCCC2)cc1 -4.25%, O=C(Nc1cccc(-c2nnc(-c3ccccc3)o2)c1)C1CCCO1 (configuration not stated) -7.16%, COc1ccc(Cn2c(=O)sc3ccccc32)cc1OC -0.795%, O=C(Nc1ccccc1)N(Cc1cccnc1)Cc1ccco1 9.03%, COc1cccc2c(C)c(C(=O)O)[nH]c12 -18%, CCOC(=O)N1CCC(NC(=O)C(C)n2c3ccccc3c3cnn(C)c(=O)c32)CC1 (configuration not stated) -52.1%, CCn1cc(C(=O)NCC2CCCO2)c(=O)c2cc(S(=O)(=O)N3CCCCC3)ccc21 (configuration not stated) 2.28%, O=C(c1ccccc1)c1ccc(OC(=O)N2CCCC2)cc1 5.6%, CSc1ccc(S(=O)(=O)NCc2ccc(Cl)cc2)cc1 7.5%, COc1ccccc1Cn1c(=S)[nH]c2cc(C(=O)N3CCN(C)CC3)ccc2c1=O 5.3%, OCCCNC(c1ccccc1)c1ccc(O)cc1 (configuration not stated) 7.84%, CCC(=NC1CC(C)(C)NC(C)(C)C1)C1=C(O)CC(C)(C)CC1=O -8.62%, CCOC(=O)c1sc(/N=C/Nc2nc(C)c(C(=O)OCC)s2)nc1C 5.51%, COc1ccccc1CNC(=O)CCCn1c(=O)c2ccccc2n(CC(=O)NC2CCCC2)c1=O 0.555%, CCOC(=O)c1ccc(-n2c(C)nc3c(cnn3-c3ccccc3C)c2=O)cc1 -0.685%, Brc1cccc(-c2nnc3n2CCC3)c1 2.48%, CCOC(=O)N1CCC(Nc2c(NCCCN3CCN(c4ccc(OC)cc4)CC3)c(=O)c2=O)CC1 12.6%, CCOc1ccccc1NC(=O)Nc1cc(OC)ccc1OC 1.07%, CC(C)CCNC(=O)CCNS(=O)(=O)c1ccc(Cl)cc1 6.13%, CCOC(=O)c1c(C)nc(-c2ccccc2)nc1NC(=O)C(C)C 5.54%, COC(=O)CN(c1cccc(C(C)=O)c1)S(C)(=O)=O 2.59%, COc1ccc(CCN2CNc3c(c(=O)n(C)c(=O)n3C)C2)cc1OC 10.4%, COc1cc(=O)[nH]c(=O)n1C(=O)Cc1ccccc1 2.34%, O=C(CN1CCN(c2ccccc2F)CC1)c1ccc2c(c1)OCO2 4.78%, CCOC(=O)N1CCC(O)(c2cc(C)c(C)cc2C)CC1 9.28%, CC1CCN(c2nc3c(c(=O)[nH]c(=O)n3C)n2CCCc2ccccc2)CC1 -1.49%, CCOc1ccccc1NC(=O)C1CCN(S(=O)(=O)c2c(C)nn(C)c2C)CC1 9%, CCc1ccccc1N(CC(=O)NCCSCc1ccco1)S(C)(=O)=O -9.75%, CCn1cc(C(=O)N2CCN(C3CCCCC3)CC2)c2cc(OC)c(OC)cc2c1=O 4.42%, COC(=O)c1ccc(CN(c2ccccc2OC)S(=O)(=O)c2cccs2)o1 -7.66%, Cc1ccc(S(=O)(=O)C(C#N)c2nc3ccccc3nc2N2CCCC2)cc1C (configuration not stated) -0.215%, C[N+](C)(C)CCOP(=O)([O-])OC[C@H](O)CO 4.21%, O=C1CSC(c2cccc(F)c2)N1c1ccccc1F (configuration not stated) 1.83%, CCc1ccc(-c2nnn(Cc3nc4ccccc4s3)n2)cc1 9.76%, O=S(=O)(c1cccc(-c2nnc(SC(F)F)n2-c2ccccc2)c1)N1CCCCC1 6.38%, CC12CN(Cc3ccccc3)CC(C)(CN(Cc3ccccc3)C1)C2=NO -5.8%, COc1ccc(-c2n[nH]c(C)c2-c2ccc(OC)c(OC)c2)c(O)c1 5.75%, CCN(CC)CCN1C(=O)C(=O)/C(=C(/O)c2ccccc2)C1c1ccccc1F (configuration not stated) 4.21%
